In the supplement of paper PMC10849652:
About 8,800 targets were measured; listed, in parts, are those with a hit and a random draw of the rest. About 0.5% of all pairs of compound and target were hits. Unmarked numbers belong to inactive results.

Experiments:
Test in all cases: log2 fold change, soluble protein after heating vs DMSO (PISA); higher = thermal stabilisation; K562 lysate, 10 uM; active = over 0.2 and 3.5 SD of the protein, either way, in both replicates (recomputed)
alvocidib = compound: CN1CC[C@H](c2c(O)cc(O)c3c(=O)cc(-c4ccccc4Cl)oc23)[C@H](O)C1 [alvocidib]
Method in brief: (§1)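 Soluble protein was defined as the supernatant remaining after 21,000xg for 90 min, following pooling of heated aliquots and adjustment to 0.5% NP-40 at 4°C. Before that, crude K562 extract at 1 mg/mL protein in PBS pH 7.4 with 1 mM MgCl2 was treated with 10 μM compound for 30 min and heated for 3 min across 48°C-58°C. Quantification used TMTpro 16plex LC-MS/MS with channel sums equalised, and values are log-two fold changes in thermal stability relative to solvent controls from duplicates.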

Tubastatin A = compound: CN1CCc2c(c3ccccc3n2Cc2ccc(C(=O)NO)cc2)C1 [Tubastatin A]
Method in brief: as §1

[1] = compound: CNC(=O)C1=CC=CC=C1NC2=NC(=NC=C2Cl)NC3=C(C=C(C=C3)N4CCOCC4)OC
Method in brief: as §1

defactinib = compound: CNC(=O)c1ccc(Nc2ncc(C(F)(F)F)c(NCc3nccnc3N(C)S(C)(=O)=O)n2)cc1 [defactinib]
Method in brief: as §1

[2] = compound: CNc1nc(-c2ccc3c(N)n[nH]c3c2)cc(N2C[C@@H](C(=O)NC3CCCCC3)CC[C@H]2C)n1
Method in brief: as §1

encorafenib = compound: COC(=O)N[C@@H](C)CNc1nccc(-c2cn(C(C)C)nc2-c2cc(Cl)cc(NS(C)(=O)=O)c2F)n1 [encorafenib]
Method in brief: as §1

[3] = compound: COC(=O)[C@H](CCSC)NC(=O)C1=C(C=C(C=C1)NC[C@H](CS)N)C2=CC=CC=C2
Method in brief: as §1

alisertib = compound: COc1cc(Nc2ncc3c(n2)-c2ccc(Cl)cc2C(c2c(F)cccc2OC)=NC3)ccc1C(=O)O [alisertib]
Method in brief: as §1

[4] = compound: COc1cc2nc(-c3cc(F)ccc3O)nc(N[C@@H]3CNC[C@H]3C(C)(C)O)c2cc1OC
Method in brief: as §1

gefitinib = compound: COc1cc2ncnc(Nc3ccc(F)c(Cl)c3)c2cc1OCCCN1CCOCC1 [gefitinib]
Method in brief: as §1

Sequence of UniProt Q9Y3Z3 (Q9Y3Z3 whole entry, looked up): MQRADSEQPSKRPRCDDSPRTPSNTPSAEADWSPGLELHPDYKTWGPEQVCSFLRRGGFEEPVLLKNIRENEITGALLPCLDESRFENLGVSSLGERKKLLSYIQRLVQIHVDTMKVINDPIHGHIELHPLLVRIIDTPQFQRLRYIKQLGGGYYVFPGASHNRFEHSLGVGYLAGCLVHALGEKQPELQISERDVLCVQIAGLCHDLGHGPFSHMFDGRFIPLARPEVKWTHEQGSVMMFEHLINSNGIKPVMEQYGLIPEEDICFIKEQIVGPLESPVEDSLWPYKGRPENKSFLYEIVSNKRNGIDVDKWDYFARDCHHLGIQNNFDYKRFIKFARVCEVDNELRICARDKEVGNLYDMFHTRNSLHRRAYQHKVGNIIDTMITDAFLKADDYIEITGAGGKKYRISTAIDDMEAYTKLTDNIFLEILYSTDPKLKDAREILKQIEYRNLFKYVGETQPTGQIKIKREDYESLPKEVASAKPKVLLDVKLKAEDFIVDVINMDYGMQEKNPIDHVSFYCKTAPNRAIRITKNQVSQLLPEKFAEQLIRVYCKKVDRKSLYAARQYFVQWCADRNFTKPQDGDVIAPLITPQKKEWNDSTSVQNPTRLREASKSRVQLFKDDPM
Sequence of UniProt O95248 (O95248 whole entry, looked up): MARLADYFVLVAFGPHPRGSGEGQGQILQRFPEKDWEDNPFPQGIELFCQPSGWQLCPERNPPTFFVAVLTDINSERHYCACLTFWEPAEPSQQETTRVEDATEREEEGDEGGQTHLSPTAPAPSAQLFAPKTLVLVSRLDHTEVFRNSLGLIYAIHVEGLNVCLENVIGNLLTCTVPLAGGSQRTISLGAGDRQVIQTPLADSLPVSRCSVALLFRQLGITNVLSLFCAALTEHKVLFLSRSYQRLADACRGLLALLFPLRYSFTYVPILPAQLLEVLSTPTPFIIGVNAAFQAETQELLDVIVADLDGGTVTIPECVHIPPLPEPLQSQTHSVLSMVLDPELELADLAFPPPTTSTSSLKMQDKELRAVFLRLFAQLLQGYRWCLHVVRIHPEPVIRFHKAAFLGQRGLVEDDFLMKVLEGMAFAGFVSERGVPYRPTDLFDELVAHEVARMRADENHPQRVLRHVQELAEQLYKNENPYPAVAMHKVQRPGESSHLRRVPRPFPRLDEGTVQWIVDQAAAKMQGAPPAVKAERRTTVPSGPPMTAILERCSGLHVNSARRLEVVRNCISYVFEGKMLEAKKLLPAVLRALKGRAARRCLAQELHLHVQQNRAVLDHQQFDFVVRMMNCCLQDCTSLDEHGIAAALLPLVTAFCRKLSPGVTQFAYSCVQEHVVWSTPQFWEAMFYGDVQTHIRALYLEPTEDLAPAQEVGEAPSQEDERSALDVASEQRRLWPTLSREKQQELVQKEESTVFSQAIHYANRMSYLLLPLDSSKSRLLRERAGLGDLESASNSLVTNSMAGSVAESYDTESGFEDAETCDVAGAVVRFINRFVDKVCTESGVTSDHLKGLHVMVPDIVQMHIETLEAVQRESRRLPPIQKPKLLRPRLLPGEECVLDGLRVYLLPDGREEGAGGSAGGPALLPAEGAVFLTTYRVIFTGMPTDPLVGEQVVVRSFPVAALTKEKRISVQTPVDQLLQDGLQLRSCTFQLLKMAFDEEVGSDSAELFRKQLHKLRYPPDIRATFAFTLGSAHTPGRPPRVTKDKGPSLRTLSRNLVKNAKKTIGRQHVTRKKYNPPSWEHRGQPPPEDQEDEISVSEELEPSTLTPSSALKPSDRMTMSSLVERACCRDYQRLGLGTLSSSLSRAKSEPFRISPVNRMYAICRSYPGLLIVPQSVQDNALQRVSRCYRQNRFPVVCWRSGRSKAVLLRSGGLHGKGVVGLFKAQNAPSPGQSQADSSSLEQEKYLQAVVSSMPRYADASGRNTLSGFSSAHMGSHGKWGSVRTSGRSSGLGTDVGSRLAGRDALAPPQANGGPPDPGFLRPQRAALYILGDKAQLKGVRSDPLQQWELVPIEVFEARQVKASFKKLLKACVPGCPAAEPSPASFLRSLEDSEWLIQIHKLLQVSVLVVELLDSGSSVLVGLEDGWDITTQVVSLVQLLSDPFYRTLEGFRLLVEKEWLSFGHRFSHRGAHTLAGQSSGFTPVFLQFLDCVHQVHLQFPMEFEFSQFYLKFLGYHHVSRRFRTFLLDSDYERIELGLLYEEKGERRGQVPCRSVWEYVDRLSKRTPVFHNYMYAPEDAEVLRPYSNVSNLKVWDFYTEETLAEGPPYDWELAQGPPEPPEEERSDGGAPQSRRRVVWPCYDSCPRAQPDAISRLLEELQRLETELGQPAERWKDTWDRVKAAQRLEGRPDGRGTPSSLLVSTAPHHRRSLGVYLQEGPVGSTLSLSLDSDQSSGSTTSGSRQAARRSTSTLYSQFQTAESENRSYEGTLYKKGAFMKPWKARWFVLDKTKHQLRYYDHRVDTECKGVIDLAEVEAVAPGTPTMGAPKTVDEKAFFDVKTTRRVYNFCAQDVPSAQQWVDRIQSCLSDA
Sequence of UniProt P55735 (P55735 whole entry, looked up): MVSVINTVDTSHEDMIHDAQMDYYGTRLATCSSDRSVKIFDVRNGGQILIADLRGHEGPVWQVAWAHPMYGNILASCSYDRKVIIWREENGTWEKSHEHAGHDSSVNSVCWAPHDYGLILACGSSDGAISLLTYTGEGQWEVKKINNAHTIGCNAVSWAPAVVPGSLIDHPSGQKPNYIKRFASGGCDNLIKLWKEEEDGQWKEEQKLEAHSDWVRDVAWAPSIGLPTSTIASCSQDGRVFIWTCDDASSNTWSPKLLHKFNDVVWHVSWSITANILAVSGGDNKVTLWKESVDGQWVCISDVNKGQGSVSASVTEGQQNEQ
Sequence of UniProt P04844 (P04844 whole entry, looked up): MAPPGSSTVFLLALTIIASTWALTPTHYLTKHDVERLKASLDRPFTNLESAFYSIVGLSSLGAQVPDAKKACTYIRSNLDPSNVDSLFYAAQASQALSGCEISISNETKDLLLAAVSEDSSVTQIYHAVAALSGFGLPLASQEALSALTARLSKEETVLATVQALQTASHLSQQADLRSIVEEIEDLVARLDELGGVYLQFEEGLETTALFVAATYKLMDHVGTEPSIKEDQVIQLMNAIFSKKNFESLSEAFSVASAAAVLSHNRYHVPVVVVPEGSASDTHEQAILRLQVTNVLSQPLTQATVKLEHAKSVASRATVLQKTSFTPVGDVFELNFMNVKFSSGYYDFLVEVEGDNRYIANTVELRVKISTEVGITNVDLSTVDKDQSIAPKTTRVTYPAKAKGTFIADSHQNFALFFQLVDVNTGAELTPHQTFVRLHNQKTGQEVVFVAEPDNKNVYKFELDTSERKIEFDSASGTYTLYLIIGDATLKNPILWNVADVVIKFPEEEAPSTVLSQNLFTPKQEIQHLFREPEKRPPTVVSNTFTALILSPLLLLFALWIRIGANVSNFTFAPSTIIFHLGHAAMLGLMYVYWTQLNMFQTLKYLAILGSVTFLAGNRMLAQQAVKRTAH
Sequence of UniProt P35250 (P35250 whole entry, looked up): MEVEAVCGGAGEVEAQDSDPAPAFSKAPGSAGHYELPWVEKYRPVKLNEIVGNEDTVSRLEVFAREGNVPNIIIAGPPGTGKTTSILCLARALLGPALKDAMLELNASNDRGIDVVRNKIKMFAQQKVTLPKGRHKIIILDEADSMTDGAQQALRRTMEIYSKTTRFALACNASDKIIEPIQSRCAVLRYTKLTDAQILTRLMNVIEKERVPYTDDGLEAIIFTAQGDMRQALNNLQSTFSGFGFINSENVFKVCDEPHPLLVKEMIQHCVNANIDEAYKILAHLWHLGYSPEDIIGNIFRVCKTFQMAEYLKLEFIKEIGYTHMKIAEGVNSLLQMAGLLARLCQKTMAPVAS
Sequence of UniProt Q9H1K0 (Q9H1K0 whole entry, looked up): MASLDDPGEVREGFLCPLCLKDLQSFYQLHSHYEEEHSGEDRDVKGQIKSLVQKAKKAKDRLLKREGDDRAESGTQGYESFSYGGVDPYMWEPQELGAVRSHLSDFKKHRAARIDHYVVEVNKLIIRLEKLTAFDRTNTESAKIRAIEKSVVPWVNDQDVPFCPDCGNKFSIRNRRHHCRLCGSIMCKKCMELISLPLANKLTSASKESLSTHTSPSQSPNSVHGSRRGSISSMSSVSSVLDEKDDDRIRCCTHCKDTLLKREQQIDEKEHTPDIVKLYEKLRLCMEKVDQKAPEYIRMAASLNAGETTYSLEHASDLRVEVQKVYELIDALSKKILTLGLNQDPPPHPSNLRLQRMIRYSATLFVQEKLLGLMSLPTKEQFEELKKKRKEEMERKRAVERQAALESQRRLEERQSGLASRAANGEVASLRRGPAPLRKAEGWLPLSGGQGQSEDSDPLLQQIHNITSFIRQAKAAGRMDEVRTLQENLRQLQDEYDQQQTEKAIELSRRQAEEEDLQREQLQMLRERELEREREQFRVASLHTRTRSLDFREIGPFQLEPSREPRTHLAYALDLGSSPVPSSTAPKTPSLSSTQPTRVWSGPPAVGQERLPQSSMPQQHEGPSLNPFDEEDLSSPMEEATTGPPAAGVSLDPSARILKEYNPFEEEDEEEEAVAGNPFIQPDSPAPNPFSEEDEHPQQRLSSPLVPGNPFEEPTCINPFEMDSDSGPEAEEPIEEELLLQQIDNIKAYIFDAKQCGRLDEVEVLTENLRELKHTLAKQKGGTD
Sequence of UniProt P18754 (P18754 whole entry, looked up): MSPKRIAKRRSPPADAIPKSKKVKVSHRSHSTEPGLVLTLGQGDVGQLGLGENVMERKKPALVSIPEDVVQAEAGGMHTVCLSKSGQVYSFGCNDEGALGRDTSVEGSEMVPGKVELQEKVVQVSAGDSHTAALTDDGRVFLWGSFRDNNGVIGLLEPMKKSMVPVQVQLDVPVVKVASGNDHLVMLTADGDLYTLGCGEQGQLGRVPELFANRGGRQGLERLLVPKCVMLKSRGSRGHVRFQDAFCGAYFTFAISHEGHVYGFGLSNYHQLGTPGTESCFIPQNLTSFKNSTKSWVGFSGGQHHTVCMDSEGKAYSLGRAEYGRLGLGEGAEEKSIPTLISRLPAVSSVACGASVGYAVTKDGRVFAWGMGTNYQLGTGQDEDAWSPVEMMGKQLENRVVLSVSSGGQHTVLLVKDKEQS

Target	log2 fold change (alvocidib)	log2 fold change (Tubastatin A)	log2 fold change [1]	log2 fold change (defactinib)	log2 fold change [2]	log2 fold change (encorafenib)	log2 fold change [3]	log2 fold change (alisertib)	log2 fold change [4]	log2 fold change (gefitinib)
RFC2 (UniProt P35250)	-0.025	-0.21	-0.012	0.023	-0.055	0.042	0.113	0.014	0.005	0.007
RPL8 (UniProt P62917)	0.007	0.023	0.02	0.038	0.104	0.022	-0.046	0.018	-0.008	0.011
RABEPK (UniProt Q7Z6M1)	0.03	-0.048	0.004	0.014	-0.025	0.004	0.032	0.002	0	0.01
RPN2 (UniProt P04844)	-0.024	0.001	-0.024	-0.006	-0.01	0.041	-0.031	-0.008	-0.03	0.011
RPAP1 (UniProt Q9BWH6)	-0.001	-0.077	0.016	-0.006	0.007	0.019	-0.069	0.013	0.027	-0.007
RFC3 (UniProt P40938)	-0.008	-0.142	0.024	0.036	-0.014	0.002	-0.005	0.007	0.029	-0.075
RAI14 isoform 2 (UniProt Q9P0K7)	0.019	-0.08	0.003	0.031	0.077	0.012	0.083	-0.018	0	0.029
RALA (UniProt P11233)	-0.164	0.044	0.016	-0.057	0.056	0.03	-0.102	0.009	0.01	0.023
RAE1 (UniProt P78406)	-0.038	-0.072	0.039	-0.004	-0.044	0.038	0.345 (active)	-0.015	-0.002	0.033
RAF1 isoform 2 (UniProt P04049)	0.048	-0.022	0.019	-0.097	-0.001	1.06 (active)	0.048	-0.007	0.052	0.022
RCC1 isoform 2 (UniProt P18754)	0.012	-0.168	0.018	0.055	-0.007	0.006	0.151	0.006	-0.017	-0.003
SDHA (UniProt P31040)	-0.004	-0.012	0	-0.04	0.002	-0.023	-0.04	-0.023	-0.014	-0.031
ROCK1 (UniProt Q13464)	0.004	0.013	-0.029	-0.02	0.039	-0.004	-0.019	-0.045	0.022	-0.004
RPS4X (UniProt P62701)	0.039	0.032	-0.03	-0.027	0.029	-0.036	0.063	0.004	0.002	-0.028
RPL37A (UniProt P61513)	0.159	0.024	0.022	-0.045	0.161	0.004	0.021	-0.006	0.004	-0.064
RCOR3 isoform 3 (UniProt Q9P2K3)	-0.005	-0.09	-0.002	0.009	-0.014	0.012	0.088	0.003	-0.006	0.026
SEC24D isoform 2 (UniProt O94855)	-0.012	-0.018	0.002	0.012	-0.008	0.029	-0.163	0.005	0.006	0.006
RNF113A (UniProt O15541)	-0.062	0.05	0.014	-0.013	0.022	-0.019	-0.017	-0.015	0.015	0.004
RRAGA (UniProt Q7L523)	-0.122	-0.687 (active)	-0.053	-0.044	-0.045	-0.032	-0.022	-0.161	0.017	0.04
SAMHD1 (UniProt Q9Y3Z3)	-0.019	-0.072	0.041	-0.021	-0.015	0	0.099	-0.013	0.02	0.044
SEC13 isoform 3 (UniProt P55735)	0.107	0.029	-0.024	-0.06	-0.064	0.002	-0.039	0.02	-0.004	0.03
RAC2 (UniProt P15153)	0.047	-0.086	0.082	0.007	0.06	-0.022	-0.001	0.051	0.056	0.016
SEC62 (UniProt Q99442)	0.046	0.07	0.019	0.02	0.045	-0.012	-0.084	-0.003	-0.028	0.004
RBBP7 isoform 2 (UniProt Q16576)	-0.005	-0.004	-0.021	-0.023	-0.028	0.03	-0.034	0.03	-0.003	0.002
RPTOR (UniProt Q8N122)	0.008	-0.11	0.036	0	-0.048	-0.004	-0.007	-0.012	-0.005	-0.007
SBF1 isoform 4 (UniProt O95248)	0.005	0.074	-0.054	0.022	-0.099	-0.004	-0.009	0.238	0.008	0.062
RBSN (UniProt Q9H1K0)	-0.031	0.005	-0.047	0.015	-0.014	0.089	-0.048	0.019	0.015	0.059
RPL27 (UniProt P61353)	0.049	0.009	-0.015	0.006	0.056	-0.015	0.012	0.006	0.006	-0.023
QRSL1 (UniProt Q9H0R6)	-0.028	-0.021	-0.012	-0.068	-0.051	-0.015	-0.005	0.014	0.014	-0.045
